# Screening data deposited in PubChem BioAssay by National Center for Advancing Translational Sciences (NCATS).
# Epigenetic derep – Quantitative High-Throughput Screen for Regulators of Epigenetic Control; murine LDR cells, GFP reporter derepression, 30 h; Potency, µM (top dose mostly 53.9 µM), for inactives: at the highest dose GFP activation, usual class: activators; 280,000 compounds, 0.2% hits; AID 1865, 2009; also: % of control where 0% means no effect; nearly all actives have a fitted effect of over 60% in size
#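 In this reporter-derepression format, murine cells bearing a silenced integrated CMV-GFP locus incubate with test compound (30 h, 37 C), then are washed and imaged; fluorescent objects of 20–120 um count as induced cells.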
# PINK1 modulator – A Quantitative High throughput Screen to Identify Chemical Modulators of PINK1 Expression | Potency, µM (series often up to 76.6 µM), without a hit: at the highest dose activation (PINK1 increase), hits mostly activators | 410,000 compounds, 0.2% hits | PINK1 immunofluorescence, high-content cytometry, 24 h; active = well fitted activation curve with a large enough effect; inconclusive = small, poorly fitted or top-dose-only effect; cell line not stated here; also: % of control where 0% means no effect; nearly all actives have a fitted effect of over 65% in size
#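 Stable cell line, 250 cells/well, 12 h attachment; compounds pinned at 5 concentrations, 24 h; CCCP control. Fixed with nuclear dye, primary antibodies 12 h at 10 degrees C, secondary plus cell stain; laser-scanning cytometer read.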
# HttQ103 aggreg – qHTS Multiplex Assay to Identify Dual Action Probes in a Cell Model of Huntington: Aggregate Formation (GFP); PC12 HttQ103-GFP aggregates, Acumen cytometry, 40 h; 220,000 compounds, 1.1% hits; Potency, µM (titrated, usually from 46.1 µM), for inactives: at the highest dose activity change, negative = inhibition, usual class: inhibitors; also: % is scaled to controls: 0 for no effect and ±100 for the full control effect; nearly all actives have a fitted effect of over 60% in size
#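 Aggregates are detected as GFP objects 1–25 µm with signal 6 STDEV over background in lysates of induced PC12 cells. These carry Huntingtin exon 1 with 103 glutamines fused to GFP under an ecdysone promoter; compounds titrated.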
# HTT cytoprotect – qHTS Multiplex Assay to Identify Dual Action Probes in a Cell Model of Huntington: Cytoprotection (ATP) | PC12 HTT-Q103 induced, cytoprotection, ATP luminescence, 40 h | Potency, µM (top dose mostly 56.4 µM), without a hit: cytoprotection (ATP increase), most hits filed as activators | 230,000 compounds, 0.14% hits; also: % of control where 0% means no effect; nearly all actives have a fitted effect of over 45% in size
#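 Stable PC12 Q103-GFP cells in serum-supplemented, phenol red-free DMEM; induction by tebufenozide at 100 nM final; compound dose series; cell viability quantified luminescently from ATP.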
# Numbers without * were called inactive; ? = inconclusive; . = no result shown; [ ] = another dose, or the depositor's remark. The entries come from a sample that favours hits as a whole. Unless noted, calls follow the shape of the dose curve; as a rule, active = well fitted curve in the direction sought with a large enough effect; inconclusive = small, poorly fitted or top-dose-only effect, or another doubt; inactive = no such curve, though single readings can be large; an effect the other way counts as inactive or inconclusive. Potency is read from the fitted curve at half-maximal effect.
SMILES,Epigenetic derep,PINK1 modulator,HttQ103 aggreg,HTT cytoprotect
COc1ccc(C2=NOC(C(=O)NCc3ccco3)C2)cc1 (centres undefined),-1%,27%[38.3 µM],-14%,-68%
Cc1ccc(-n2c(-c3ccccc3)c[n+]3c2CCC3)cc1,0%,0%,8.9µM*,-37%
COc1cccc(N2CCN(c3ncnc4c3[nH]c3ccccc34)CC2C)c1 (centres undefined),-2%,.,11µM*,-8%[10 µM]
CCc1ccc2c(c1)C1(SC(NC(C)=O)=NN1C(C)=O)C(=O)N2CC (centres undefined),1%,1%,-20%,-15%
COc1ccc(C(=O)c2sc3nc(-c4ccc(OC)cc4)ccc3c2N)cc1,16%,20%,-6%,3%[10 µM]
Cc1ccc(C(=O)C(c2ccccc2)N2Cc3ccccc3C2=N)cc1 (centres undefined),?,12%,16µM*,20%[10 µM]
COc1ccc(C(=O)c2sc3nc(-c4ccc(C)cc4)cc(C(F)(F)F)c3c2N)cc1,1µM*,2%,.,.
Cc1cc(/C=C2/SC(=S)N(c3ccc([N+](=O)[O-])cc3)C2=O)c(C)n1-c1cccnc1,-5%,2%,4µM*,.
C/C(=N/NC(=O)c1ccncc1)c1cc2ccc(O)cc2oc1=O,0%,0%,13µM*,22%[10 µM]
C(=C\c1ccccc1)/CN1CCN(Cc2ccc3c(c2)OCCO3)CC1,-2%,.,13%,10%
CN=C1S/C(=C\c2ccc(N3CCCC3)c(F)c2)C(=O)N1C,13%,11%,22%,-12%
CCCN1C(=O)/C(=C/c2c(N3CCNC(=O)C3CC(=O)OC)nc3c(C)cccn3c2=O)SC1=S (centres undefined),14µM*,.,-16%[9.22 µM],18%[10 µM]
Cc1cccc(NC(=O)c2ccc(NCCc3ccccc3)c([N+](=O)[O-])c2)c1,18µM*,14µM*,-23%,-9%[10 µM]
C/C(CC1CC(COCC(C)C)OC1=O)=N\NC(N)=S (centres undefined),0%,0%,23%,10%[10 µM]
Cc1cc(C)n2nc(SCCCC(=O)c3ccc(F)cc3)nc2n1,10%,3%,12%,12%[10 µM]
Fc1ccc(NCc2nnc(SCc3nnc(-c4ccccc4)o3)n2Cc2ccccc2)cc1,-6%,1%,13µM*,19%[10 µM]
COC(=O)c1cccc(S(=O)(=O)N(Cc2ccco2)Cc2cc3ccc(OC)cc3[nH]c2=O)c1,-6%,14µM*,5%,-22%
CCC(/C=C1\Sc2ccc(OC)cc2N1CCO)=C\c1sc2ccc(OC)cc2[n+]1CCO,-3%,14µM*,?,12%[10 µM]
Cc1ccc(OC(C)C(=O)Nc2nonc2-c2ccc(Br)cc2)cc1C (centres undefined),-2%,22µM*,.,.
COc1ccccc1Nc1nnc(SCC(=O)NC(=O)Nc2ccc3c(c2)OCCO3)s1,2%,11µM*,-1%,5%[10 µM]
CN1/C(=C\C=N\NC(=O)c2ccc(O)cc2)C(C)(C)c2ccccc21,-1%,?,-19%,23%[10 µM]
CC1CCC(C(C)C)C(OC(=O)Cn2c(-c3ccccc3)[n+](C)c3ccccc32)C1 (centres undefined),-2%,?,11µM*,-49%[10 µM]
C(=Nc1ccc(/C=C/c2ccnc3ccccc23)cc1)c1cccs1,.,0%,.,.
Cn1c(=O)oc2cc(S(=O)(=O)N3CCCC(C(=O)N4CC=C(c5ccccc5)CC4)C3)ccc21 (centres undefined),2%,.,11µM*,-24%
N#C/C(=C\c1ccc(O)cc1)c1nc2ccccc2o1,1%,?,7%[9.22 µM],9%[10 µM]
SMILES,Epigenetic derep,PINK1 modulator,HttQ103 aggreg,HTT cytoprotect
COCCCN1C(=O)C(=O)/C(=C(/O)c2ccc(S(=O)(=O)N3CCOCC3)cc2)C1c1cccc(Cl)c1 (centres undefined),.,-1%,.,.
COc1ccc2nc(/N=C/c3cccc(OC)c3O)sc2c1,.,-1%,.,.
Cc1cc(/C=C2/SC(=S)N(c3cccc(Cl)c3)C2=O)c(C)n1-c1cccnc1,.,4%,.,.
Cc1ccc(S(=O)(=O)N2CCC(C(=O)NC3CCCCCC3)CC2)cc1,-1%,0%,-8%,-5%[10 µM]
Cc1nn(-c2ccccc2)c(Cl)c1CN(C(=O)CCl)c1cccc2ccccc12,2%,-3%,13µM*,26%[1.9 µM]
O=C(CSc1nc2c([nH]c3ccccc32)c(=O)n1-c1ccc(F)cc1)N1CCCCC1,1%,-4%,.,.
